This excerpt belongs to a sample that is enriched for hits.
HIV RNase H inh-1: blocks HIV-1 RNase H cleavage of RNA/DNA duplex; P04585; RT-RNase H RNA/DNA duplex cleavage, fluorescence; inhibition, % at 10 µM; hit rate 1.9% among 65,000; AID 565; in the data active = inhibition above about 50%
RmlC RmlD mix: RmlC/RmlD inhibition, mixture screen | RmlC/RmlD coupled enzyme inhibition, 384-well mixture HTS | inhibition, % at 5.5 µM | hit rate 0.39% among 110,000; in the data active = inhibition above about 30%, passing the limit was not always enough; inconclusive = no clear call, values can overlap the other calls
HIV RNase H inh-2: confirmation of HIV-1 reverse transcriptase RNase H inhibitors. shares compounds with HIV RNase H inh-1. inhibition, % at 10 µM. hit rate 39% among 1,000. Recombinant RT RNase H, fluorescent RNA/DNA duplex cleavage; in the data active = inhibition above about 48%; inconclusive = no clear call, values can overlap the other calls
* = called active by the depositor; u = inconclusive; x = no result given.

SMILES	HIV RNase H inh-1	RmlC RmlD mix	HIV RNase H inh-2
CCCCn1c(CCC(=O)O)ccc1-c1cccs1	-9.8	-12.2	x
C/C(Cl)=C/CSc1nc2c(c(=O)[nH]c(=O)n2C)n1C(C)C	-20.9	-7.0	x
O=C(Nc1nc(-c2ccco2)c(-c2ccco2)s1)C1CC(=O)N(c2ccc3c(c2)OCCO3)C1 (stereo unspecified)	74.5*	-5.1	-0.3
COCCNC(=O)c1c(N)n(/N=C/c2cccs2)c2nc3ccccc3nc12	-43.6	-145.2	x
COc1ccc(-n2ncc3c(N4CCN(c5cc(C)ccc5C)CC4)ncnc32)cc1	54.0*	-265.1	8.3
Cn1cnnc1SCC(=O)N1CCC(Cc2ccccc2)CC1	-4.6	8.4	x
O=C1N=C(N2CCOCC2)S/C1=C1\C(=O)N(Cc2ccccc2)c2ccc(Br)cc21	11.9	x	x
Cc1nn(CCc2nc(-c3ccco3)cs2)c2[nH]c(=O)cc(C(F)(F)F)c12	87.6*	1.2	68.6*
COC(=O)c1oc2ccc(Br)cc2c1NC(=O)c1ccccc1	59.2*	u	76.1*
CCOc1ccccc1NC(=O)CSc1nnnn1-c1ccccc1	x	-9.4	x
CCn1c(-c2ccc(F)cc2)n[nH]c1=S	-2.1	19.3	x
COc1ccc(-n2c(C)cc(C(=O)COc3ccc(-n4cnnn4)cc3)c2C)cc1	53.2*	7.4	24.0
Cc1ccccc1OCC(O)Cn1c(SC(C)C)nc2c1c(=O)[nH]c(=O)n2C (stereo unspecified)	66.7*	-9.0	-9.1
CC(=O)Cc1nsc(NC(=O)c2ccc(-c3cccc(C(F)(F)F)c3)o2)n1	1.0	62.4	x
O=C(CSc1n[nH]c(-c2ccccc2)n1)NC(=O)NCc1ccco1	23.1	-9.7	x
COc1ccc(OC)c(NC(=O)Nc2cccc3ccccc23)c1	x	-7.9	x
C=CCn1c(SCC(=O)c2ccc(O)c(O)c2)nnc1-c1ccccc1OC	84.6*	3.4	62.2*
COc1ccc(-c2[nH]c(-c3ccc(C)cc3)nc2SCC(=O)NCc2ccco2)cc1OC	x	7.2	x
Cc1ccc(C)c(NC(=O)CSc2nc3c(c(=O)n2C)SC(C)C3)c1 (stereo unspecified)	-19.0	6.8	x
COc1ccc(-c2cc(C(F)F)n3ncc(C(=O)NCC4CCCO4)c3n2)cc1 (stereo unspecified)	-18.2	x	x
COc1ccc(C(OC(=O)c2ccco2)C(=O)NC2CCCCC2)cc1 (stereo unspecified)	x	-7.9	x
Cc1ccc(C(=O)CSc2nc3cc(S(=O)(=O)N4CCOCC4)ccc3o2)cc1	72.4*	4.2	22.6
Cc1c(C)n(C)c2ccc(C(=O)NCc3cccs3)cc12	-12.0	4.5	x
Cc1ccccc1OCC(O)Cn1c(NCc2ccccc2)nc2c1c(=O)[nH]c(=O)n2C (stereo unspecified)	x	6.0	x
CCCCN(CCCC)S(=O)(=O)c1ccc(C(=O)Nc2nnc(COC)o2)cc1	20.7	-10.5	x
SMILES	HIV RNase H inh-1	RmlC RmlD mix	HIV RNase H inh-2
c1ccc2c(c1)nnn2Cc1nnc2sc(-c3ccncc3)nn12	75.1*	9.0	70.1*
COc1cc(-c2nn3c(C4CCCCC4)nnc3s2)cc(OC)c1OC	74.8*	8.6	29.3
Cc1ccc2cc(CN(C(=O)c3ccco3)c3ccccc3C)c(=O)[nH]c2c1	70.0*	6.6	38.6
COC(=O)c1cc(C)nc(N)c1C#N	x	27.7	x
c1coc(-c2nc(-c3ccco3)c(-c3ccco3)nc2-c2ccco2)c1	85.5*	-46.5	-0.8
O=C1C2C3C=CC(C4CC34)C2C(=O)N1/N=C/c1ccc(-c2ccc(F)cc2[N+](=O)[O-])o1 (stereo unspecified)	x	-8.8	x
CCOC(=O)C1CCCN(C(=O)Cn2cnc3c2c(=O)n(C)c(=O)n3C)C1 (stereo unspecified)	-7.7	7.5	x
CC(C)(C)c1ccc(SCC(N)=O)cc1	-12.1	-7.0	x
C=CCSc1nc2c(c(=O)[nH]c(=O)n2C)n1Cc1ccc(C)cc1	84.3*	x	30.6
COc1cccc(-n2nnc3c(=O)n(CC(=O)N4CCCc5ccccc54)cnc32)c1	-9.7	-3.9	x
Cc1ccc(CSc2nc3c(c(=O)[nH]2)C(c2ccncc2)C2=C(CCCC2=O)N3)cc1 (stereo unspecified)	59.3*	48.8	40.3
Cc1cnc(C(=O)Nc2ccc(F)c(F)c2)cn1	50.8*	9.9	26.4
CC(C)(C)n1ncc2c(=O)n(CC(=O)NC3CCCCC3)cnc21	-14.9	-11.0	x
O=C1CC(N2CCN(C/C=C/c3ccccc3)CC2)C(=O)N1Cc1cccs1 (stereo unspecified)	4.8	-8.3	x
CCOC(=O)CSc1nc(C)cc(C)n1	x	-14.4	x
CSCSC1=C(C#N)C(c2ccc(Cl)cc2)C(C(C)=O)=C(C)N1 (stereo unspecified)	60.8*	7.1	17.7
Cc1cc(-c2ccc(N3C(=O)CCC3=O)c(C)c2)ccc1N1C(=O)CCC1=O	1.1	5.1	x
Cc1cc(C)cc(NC(=O)C2CCCN(c3nccc(C)n3)C2)c1 (stereo unspecified)	-5.2	8.0	x
CC(=O)c1cccc(NC(=O)c2cc(-c3ccc(C)cc3)on2)c1	52.3*	-13.6	56.8*
COCCCn1c(=N)c(C(=O)NCC2CCCO2)cc2c(=O)n3cccc(C)c3nc21 (stereo unspecified)	-19.8	x	x
COc1cc(C(c2sc3nc(C)nn3c2O)N2CCc3ccccc3C2)cc(OC)c1OC (stereo unspecified)	23.9	-6.7	x
CCN=c1sc2ccccc2n1CC(O)COc1ccccc1 (stereo unspecified)	x	24.7	x
O=C(CN(Cc1ccco1)C(=O)CNS(=O)(=O)c1ccccc1)NC1CCCCC1	-6.9	-19.5	x
Cc1cc(C(=O)CSc2nnc(-c3ccc(OC(F)F)cc3)o2)c(C)n1Cc1cccs1	78.6*	1.2	67.5*
CC(C)=CCC/C(C)=C/COc1ccc2ccc(=O)oc2c1	x	-7.6	x
SMILES	HIV RNase H inh-1	RmlC RmlD mix	HIV RNase H inh-2
Cc1nc2c(c(C)nn2-c2ccccc2)c(C)c1Cl	-0.9	-4.2	x
CCOC(=O)CSc1nc2cc(C(=O)NCc3ccco3)ccc2c(=O)n1-c1ccc(F)cc1	84.0*	6.5	66.4*
COc1ccc(OCc2nnc(SCC(=O)N3CCCc4ccccc43)n2-c2ccc(C)cc2)cc1	x	-15.7	x
Cc1ccc(-c2nnn(CC(=O)NCC3CC3)n2)o1	x	-4.3	x
O=C1C2C(C(=O)N1c1ccncc1)C1C=CC2C12CC2 (stereo unspecified)	73.8*	-7.7	29.0
COc1cc(/C=C/C(=O)O)ccc1O	x	-11.5	x
COc1ccc(-c2ccc(SCC(=O)N3c4ccccc4CC3C)nn2)cc1OC (stereo unspecified)	x	-108.5	x
Cc1nc(SC(C(=O)c2ccccc2)c2ccccc2)n[nH]1 (stereo unspecified)	x	-1.7	x
Nc1sc2c(c1C(=O)NC1CCS(=O)(=O)C1)CCCC2 (stereo unspecified)	65.9*	-5.8	26.5
CCC(=O)N(Cc1cc(=O)[nH]c2ccccc12)c1cccc(C)c1	69.8*	60.3	1.6
Cc1cccc(C)c1NC(=O)CSCC(=O)c1ccc(O)c(O)c1	87.5*	4.6	61.5*
Cc1ccnc(NS(=O)(=O)c2ccc(NC(=O)C34CC5CC(C)(CC(C)(C5)C3)C4)cc2)n1	x	-9.3	x
O=C(CN1C(=O)COc2ccccc21)N(Cc1cccnc1)Cc1cccc(F)c1	-5.0	-13.1	x
COC(=O)c1cc(C(C)=O)n2ccccc12	x	-9.9	x
CSc1nc2sc3c(c2c2nnnn12)CCC3	40.7	x	x
COc1cccc(-c2nn(C)c3sc(C(=O)NCc4ccc(C)o4)cc23)c1	-18.6	11.7	x
Cc1ccc(-n2sc3ccccc3c2=O)cc1S(=O)(=O)N1CCCCC1	96.4*	31.2	48.0*
COc1ccc(CC(=O)Nc2cc(C)c3c(=O)oc4ccccc4c3n2)cc1	8.3	6.8	x

Screening results (PubChem)
